Results on eight compounds are retold here after PubChem BioAssay (NCI).

This is part of a sample that, as a whole, favours compounds with a hit. Of some 83,000 tested, about 20% had one in any assay.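 Each cell line was grown in a 96-well plate and treated with one concentration of compound for 48 hours. Values below 10 were considered active.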 Unmarked numbers belong to inactive results. The source made the active and inactive calls.

Holding throughout (assay): NCI-60 one-dose screen, 48 h (100 = growth as untreated, 0 = no growth, -100 = all killed)
For one test, the system named is HT29 colon. Particulars: 10 µM unless noted.
A further test concerns SNB-75 CNS. Particulars: 10 µM unless noted.
The test system of another test is SNB-19 CNS. Particulars: 10 µM unless noted.
In the next test the test system is U251 CNS. Particulars: 10 µM unless noted.
In a further test the test system is PC-3 prostate. The following applies: 10 µM unless noted.
The subject of the next test is SK-MEL-5 melanoma. The following applies: 10 µM unless noted.
A further test deals with UACC-62 melanoma. Particulars: 10 µM unless noted.
In a further test the test system is LOX IMVI melanoma. The following applies: 10 µM unless noted.
In the next test the test system is SK-MEL-28 melanoma. The following applies: 10 µM.
A further test concerns SK-MEL-2 melanoma. Particulars: 10 µM unless noted.
The next test has as its system EKVX NSCLC. Particulars: 10 µM unless noted.
The subject of another test is SN12C renal. Particulars: 10 µM unless noted.
In another test the test system is UO-31 renal. Particulars: 10 µM unless noted.
For the next test, the system named is TK-10 renal. The following applies: 10 µM unless noted.
The test system of another test is ACHN renal. Particulars: 10 µM unless noted.
The next test deals with CAKI-1 renal. Particulars: 10 µM unless noted.
A further test has as its system CCRF-CEM leukemia. The following applies: 10 µM unless noted.
The subject of a further test is MOLT-4 leukemia. Particulars: 10 µM unless noted.
For a further test, the system named is SR leukemia. The following applies: 10 µM unless noted.
Another test concerns A498 renal. The following applies: 10 µM unless noted.

Regarding `Cc1cccc2c(=O)c3c(sc12)c(NCCCNCCO)nc1ccccc13`, the growth in the test on HT29 colon is -24.1% (active); with SNB-75 CNS, 23.8%; with SNB-19 CNS it was 64.7%; with U251 CNS, 28.7%; in the test on PC-3 prostate, 43.6%; in the test with SK-MEL-5 melanoma, 59%. Further, the growth in the test on UACC-62 melanoma is 60.2%; in the test with LOX IMVI melanoma it was -88.2% (active); in the test with SK-MEL-28 melanoma, 32.9%; in the test on SK-MEL-2 melanoma, 91.2%; with EKVX NSCLC, 53.5%; in the test on SN12C renal, 44.6%. Besides, the growth with UO-31 renal is 34.8%; with TK-10 renal it was 49.5%; with ACHN renal it was 9.89% (active); with CAKI-1 renal, 24.8%; in the test on CCRF-CEM leukemia, 15%; in the test with MOLT-4 leukemia it was -34% (active). Also, the growth with SR leukemia is -27.3% (active).

`O=C1Nc2ccccc2/C1=C/c1ccc[nH]1`: the growth in the test on HT29 colon was 110%; in the test on SNB-75 CNS it was 105%; with SNB-19 CNS, 90.3%; in the test with U251 CNS, 83%; with PC-3 prostate, 106%; in the test with SK-MEL-5 melanoma it was 58.7%. Besides, the growth in the test with UACC-62 melanoma is 97.7%; with LOX IMVI melanoma, 98.8%; in the test with SK-MEL-28 melanoma, 114%; with SK-MEL-2 melanoma, 103%; with EKVX NSCLC it was 32.8%; in the test on SN12C renal, 92.7%. For the same compound, the growth in the test on UO-31 renal is 61.9%; in the test on TK-10 renal, 63.5%; in the test with ACHN renal it was 84%; with A498 renal, 88.5%; with CCRF-CEM leukemia, 109%; with MOLT-4 leukemia, 101%. For the same compound, the growth in the test with SR leukemia is 71.7%.

Regarding `COc1ccc(Cn2c(Br)c3c(c2Br)-c2nc(N)sc2CC3)cc1`, the growth with HT29 colon is 16.8%; in the test with SNB-75 CNS, 38.2%; in the test on SNB-19 CNS, 66.9%; in the test with U251 CNS, 36.5%; in the test with PC-3 prostate, 56.6%; in the test with SK-MEL-5 melanoma, 15.1%. The growth in the test on UACC-62 melanoma was 27.5%; with LOX IMVI melanoma, 35.7%; in the test with SK-MEL-28 melanoma it was 46.1%; in the test with SK-MEL-2 melanoma, 22%; with SN12C renal it was 41.2%; in the test with UO-31 renal, 52.4%. The growth in the test on TK-10 renal was 71.1%; in the test on ACHN renal, 55.2%; with CAKI-1 renal it was 39%; in the test on A498 renal it was 11.6%; in the test on CCRF-CEM leukemia, 4.26% (active); in the test on MOLT-4 leukemia, 4.01% (active). Further, the growth with SR leukemia is 4.13% (active).

For `COc1ccc(-c2nc(-c3ccccc3)c(-c3ccccc3)[nH]2)cc1OC1CCCCC1`, the growth with HT29 colon is 99.1%; in the test on SNB-75 CNS it was 78.7%; in the test with SNB-19 CNS it was 85.8%; with U251 CNS, 90.3%; in the test with PC-3 prostate it was 64.8%; in the test on SK-MEL-5 melanoma, 93.6%. The growth is 76.7% in the test with UACC-62 melanoma; 83.4% in the test with LOX IMVI melanoma; 96.4% with SK-MEL-28 melanoma; 95.1% in the test on SK-MEL-2 melanoma; 81.6% in the test on SN12C renal; 59.3% in the test on UO-31 renal. Besides, the growth with TK-10 renal is 115%; in the test with ACHN renal, 68.9%; with CAKI-1 renal it was 71.7%; with A498 renal, 68.2%; with CCRF-CEM leukemia, 91.6%; with MOLT-4 leukemia it was 79.4%.

Take `Cc1ccc(OCCCCCCNCCO)c(C)c1`: the growth with HT29 colon is 22.4%; in the test with SNB-75 CNS, 31.1%; with SNB-19 CNS, 14.5%; in the test on U251 CNS it was 3.86% (active); in the test with PC-3 prostate it was 16%; with SK-MEL-5 melanoma it was -58.3% (active). The growth was -42% (active) in the test with UACC-62 melanoma; -1.77% (active) with LOX IMVI melanoma; 15.5% with SK-MEL-28 melanoma; 2.48% (active) in the test on SK-MEL-2 melanoma; 7.94% (active) in the test with SN12C renal; -21% (active) with UO-31 renal. Moreover, the growth is 28.9% in the test with TK-10 renal; 15.3% in the test with ACHN renal; -8.91% (active) with CAKI-1 renal; 35.3% with A498 renal; 7.2% (active) with CCRF-CEM leukemia; 10.6% in the test with MOLT-4 leukemia. For the same compound, the growth with SR leukemia is 11.2%.

Consider `CCOc1cccc(/C=N\Nc2nc(=O)cc(C(=O)OC)s2)c1O`, for which the growth was 76.1% in the test on HT29 colon; 77.8% with SNB-75 CNS; 75.9% in the test on SNB-19 CNS; 57.6% in the test with U251 CNS; 72.8% with PC-3 prostate; 79.8% in the test with SK-MEL-5 melanoma. Further, the growth in the test with UACC-62 melanoma was 63%; with LOX IMVI melanoma it was 61.7%; with SK-MEL-28 melanoma, 87.2%; in the test on SK-MEL-2 melanoma, 99.6%; in the test on SN12C renal, 59.1%; in the test on UO-31 renal it was 49.7%. Also, the growth in the test on TK-10 renal was 107%; in the test on ACHN renal, 68.8%; with CAKI-1 renal, 65.9%; with A498 renal, 87.2%; in the test on CCRF-CEM leukemia, 38.4%; with MOLT-4 leukemia it was 53.6%. The growth in the test on SR leukemia is 50.7%.

Take `C[n+]1c2ccccc2nc2ccc(NCCO)cc21`: the growth with HT29 colon was 8.37% (active); in the test on SNB-75 CNS it was 98.8%; in the test on SNB-19 CNS it was 78.3%; in the test with U251 CNS it was 80.5%; in the test on PC-3 prostate it was 50.7%; in the test on SK-MEL-5 melanoma it was 98%. Besides, the growth in the test with UACC-62 melanoma was 84.1%; in the test with LOX IMVI melanoma it was 90.6%; in the test with SK-MEL-28 melanoma, 110%; with SK-MEL-2 melanoma, 102%; with SN12C renal, 85.6%; in the test with UO-31 renal, 45.8%. In addition, the growth in the test on TK-10 renal was 127%; with ACHN renal, 83.7%; in the test on CAKI-1 renal, 93.4%; in the test with A498 renal it was 75.1%; in the test on CCRF-CEM leukemia it was 64.5%; in the test on MOLT-4 leukemia it was 63.8%. Besides, the growth in the test with SR leukemia was 60.3%.

Consider `O=C(O)CCC(=O)c1ccc(C2CCCCCC2)cc1`, for which the growth was 91.6% in the test with HT29 colon; 96.5% in the test on SNB-75 CNS; 93.2% in the test on SNB-19 CNS; 96% in the test on U251 CNS; 99.2% in the test on PC-3 prostate; 105% in the test with SK-MEL-5 melanoma. Moreover, the growth in the test on UACC-62 melanoma is 106%; in the test with LOX IMVI melanoma, 99%; in the test with SK-MEL-28 melanoma, 113%; with SK-MEL-2 melanoma, 105%; in the test with SN12C renal, 99.5%; in the test on UO-31 renal, 80.4%. The growth was 99.1% in the test with TK-10 renal; 97.1% in the test with ACHN renal; 97.4% with CAKI-1 renal; 89.2% in the test with A498 renal; 101% in the test with CCRF-CEM leukemia; 87.3% with MOLT-4 leukemia. Also, the growth in the test with SR leukemia was 93.8%.
